# Experimental data from PubChem BioAssay.
# Active and inactive are the calls of the source.
# Key:
# [1] = E. coli DRC41 culture turbidity changes, primary screen, E. coli filamentation inducer project, strain DRC41, OD650, 48 h (AID 1152);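 also: E. coli MC1000 strain DRC41 lacking acrAB efflux pump and sulA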; settings: E. coli DRC41 (acrAB sulA), higher = more signal, called active from +8 up or from −8 down
# [2] = small-molecule binders of probe aLefty1, primary screen, biochemical, small-molecule microarray, 635/667 nm fluorescence (AID 1153); settings: higher = more signal;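 also: score merges spot fluorescence with signal-to-noise ratio from the scanned slide images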
# [3] = PSAC antagonists in infected red cells, primary screen, cell-based, P. falciparum Indochina, OD700, 1 h (AID 1154); settings: P. falciparum Indochina infected RBC osmotic lysis, higher = more signal, called active from +8 up or from −8 down
# [4] = PSAC antagonists in infected red cells, primary screen, cell-based, P. falciparum Indochina, OD700, 2 h (AID 1155);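 also: lysis reports solute entry through the parasite surface anion channel PSAC; channel blockers reduce lysis of infected cells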; settings: P. falciparum Indochina infected erythrocytes, osmotic lysis OD700; higher = more signal, called active from +8 up or from −8 down
# [5] = osmotic lysis modulators in infected erythrocytes, primary screen, PSAC antagonist project, cell-based, P. falciparum Indochina, OD700, 3 h (AID 1156); settings: higher = more signal, called active from +8 up or from −8 down
# [6] = PSAC antagonists in infected red cells, primary screen, cell-based, P. falciparum Indochina, OD700, 18 h (AID 1157); settings: P. falciparum Indochina infected erythrocytes, osmotic lysis OD700, 18 h; higher = more signal, called active from +8 up or from −8 down
# [7] = modulators of S6 phosphorylation in cells, primary screen, cell-based, A549, cytoblot, luminescence, serum-stimulated (AID 1158); settings: A549 phospho-S6 cytoblot, 5 h, higher = more signal;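 also: serum-stimulated A549 lung adenocarcinoma cells; signal is phosphorylated S6 detected by cytoblot immunostaining with HRP secondary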
# [8] = target: NADPH oxidase 2 (Homo sapiens) (UniProt P04839); experiment: NOX2-dependent H2O2 signal modulators, primary screen, NOX inhibitor project, cell-based, HEK293-NOX2, PMA-stimulated, Amplex Red fluorescence (AID 1159); settings: 45 min, higher = more signal, called active from +8 up or from −8 down; also: test concentration not given here
# Chain of NADPH oxidase 2 (Homo sapiens) (P04839 whole entry, looked up): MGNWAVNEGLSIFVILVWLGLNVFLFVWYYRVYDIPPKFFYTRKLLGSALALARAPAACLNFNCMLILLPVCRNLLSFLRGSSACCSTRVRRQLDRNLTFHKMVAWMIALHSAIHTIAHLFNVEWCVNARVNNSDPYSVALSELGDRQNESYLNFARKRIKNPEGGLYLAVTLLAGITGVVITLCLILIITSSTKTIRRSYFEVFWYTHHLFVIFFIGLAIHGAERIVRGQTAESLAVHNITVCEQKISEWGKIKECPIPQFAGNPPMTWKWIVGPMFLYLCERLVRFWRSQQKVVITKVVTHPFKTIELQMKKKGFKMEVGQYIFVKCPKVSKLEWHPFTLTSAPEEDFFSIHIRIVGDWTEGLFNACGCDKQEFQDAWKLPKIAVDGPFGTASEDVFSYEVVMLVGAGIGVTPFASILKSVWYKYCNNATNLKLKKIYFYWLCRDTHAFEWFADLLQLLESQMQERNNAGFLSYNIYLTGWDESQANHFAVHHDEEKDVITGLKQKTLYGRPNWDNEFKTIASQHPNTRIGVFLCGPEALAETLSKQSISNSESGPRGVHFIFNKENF
# [9] = target: NADPH oxidase 4 (Homo sapiens) (UniProt Q9NPH5); experiment: NOX4-dependent H2O2 signal modulators, primary screen, NOX inhibitor project, cell-based, HEK293-NOX4, tetracycline-induced, Amplex Red fluorescence (AID 1160); settings: 45 min, higher = more signal, called active from +8 up or from −8 down
# Chain of NADPH oxidase 4 (Homo sapiens) (Q9NPH5 whole entry, looked up): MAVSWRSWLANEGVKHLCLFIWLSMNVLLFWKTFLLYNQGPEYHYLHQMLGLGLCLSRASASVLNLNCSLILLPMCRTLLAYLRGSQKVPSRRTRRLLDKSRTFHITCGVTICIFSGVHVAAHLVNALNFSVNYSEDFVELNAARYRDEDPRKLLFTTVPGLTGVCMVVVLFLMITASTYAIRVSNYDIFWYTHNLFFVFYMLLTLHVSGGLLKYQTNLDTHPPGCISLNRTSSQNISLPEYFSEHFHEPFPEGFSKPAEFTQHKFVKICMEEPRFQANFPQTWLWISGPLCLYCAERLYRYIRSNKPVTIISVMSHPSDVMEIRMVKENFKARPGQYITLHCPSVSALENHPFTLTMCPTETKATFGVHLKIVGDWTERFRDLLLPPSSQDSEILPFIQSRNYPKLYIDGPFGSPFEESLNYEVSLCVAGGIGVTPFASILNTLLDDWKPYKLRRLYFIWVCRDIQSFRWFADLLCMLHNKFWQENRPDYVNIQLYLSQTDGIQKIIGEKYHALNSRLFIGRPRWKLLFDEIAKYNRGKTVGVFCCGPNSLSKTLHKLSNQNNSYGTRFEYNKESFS
# [10] = target: NADPH oxidase 5 (Homo sapiens) (UniProt Q96PH1); experiment: NOX5-dependent H2O2 signal modulators, primary screen, NOX inhibitor project, cell-based, HEK293-NOX5, Amplex Red fluorescence (AID 1161); settings: HEK293-NOX5, ionomycin, 45 min, higher = more signal
# Chain of NADPH oxidase 5 (Homo sapiens) (Q96PH1 whole entry, looked up): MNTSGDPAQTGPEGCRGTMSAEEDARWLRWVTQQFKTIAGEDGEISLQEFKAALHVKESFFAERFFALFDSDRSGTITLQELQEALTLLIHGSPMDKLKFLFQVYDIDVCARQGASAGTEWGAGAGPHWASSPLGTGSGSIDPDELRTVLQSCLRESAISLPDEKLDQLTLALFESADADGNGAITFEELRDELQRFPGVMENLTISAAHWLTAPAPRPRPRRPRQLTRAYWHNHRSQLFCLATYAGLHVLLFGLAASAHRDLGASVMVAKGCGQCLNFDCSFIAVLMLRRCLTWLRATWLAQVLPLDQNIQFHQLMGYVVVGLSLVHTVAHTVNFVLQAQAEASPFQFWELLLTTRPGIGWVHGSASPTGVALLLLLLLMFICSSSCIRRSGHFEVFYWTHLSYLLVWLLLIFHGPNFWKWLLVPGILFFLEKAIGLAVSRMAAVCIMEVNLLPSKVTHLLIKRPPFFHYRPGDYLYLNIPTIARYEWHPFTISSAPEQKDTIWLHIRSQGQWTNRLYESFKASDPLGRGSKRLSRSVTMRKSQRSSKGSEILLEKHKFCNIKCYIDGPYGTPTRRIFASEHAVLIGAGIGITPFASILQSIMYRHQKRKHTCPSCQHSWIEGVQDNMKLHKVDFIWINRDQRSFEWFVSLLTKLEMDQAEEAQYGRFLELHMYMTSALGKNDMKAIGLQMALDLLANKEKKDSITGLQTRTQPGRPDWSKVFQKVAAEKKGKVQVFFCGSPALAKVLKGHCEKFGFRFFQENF
# [11] = A549 cell viability effects, profiling panel, calcein-AM fluorescence, 48 h, basal (AID 1162); settings: higher = more signal; also: test concentration not given here
# [12] = adipocyte viability effects, profiling panel, cell-based, 3T3-L1 adipocytes, calcein-AM fluorescence, 48 h, basal (AID 1163); settings: 3T3-L1 adipocytes viability, higher = more signal; also: test concentration not given here
# [13] = HepG2 cell viability effects, profiling panel, calcein-AM fluorescence, 48 h, basal (AID 1164); settings: higher = more signal; also: test concentration not given here
# [14] = MM1S cell viability effects, profiling panel, calcein-AM fluorescence, 48 h, basal (AID 1165); settings: higher = more signal;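 also: viability of MM1S multiple myeloma cells under basal unstimulated conditions; test concentration not given here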
# [15] = basal RPMI8226 viability, no added stimulus, profiling panel, cell-based, calcein-AM fluorescence, 48 h, PK04 Diversity Set (AID 1166); settings: RPMI8226 myeloma viability, higher = more signal;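 also: cells grown under basal conditions without added stimulus; test concentration not given here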
# [16] = basal HepG2 mitochondrial membrane potential changes, profiling panel, cell-based, JC-1 fluorescence, 24 h, 100 nL compound (AID 1167); settings: higher = more signal; also: test concentration not given here
# [17] = basal 3T3-L1 adipocyte mitochondrial potential changes, profiling panel, cell-based, JC-1 fluorescence, 3T3-L1 adipocytes, 24 h, 100 nL compound (AID 1168); settings: JC-1 mitochondrial fluorescence, higher = more signal, called active from +8 up or from −8 down; also: test concentration not given here
# [18] = basal RPMI8226 mitochondrial membrane potential changes, profiling panel, cell-based, JC-1 fluorescence, 24 h, 100 nL compound (AID 1169); settings: RPMI8226 myeloma, JC-1 mitochondrial potential fluorescence, higher = more signal; also: test concentration not given here
# [19] = basal MM1S mitochondrial membrane potential changes, profiling panel, cell-based, JC-1 fluorescence, 24 h, 100 nL compound (AID 1170); settings: higher = more signal; also: test concentration not given here
# [20] = A549 lung cancer cell viability effects, profiling panel, resazurin fluorescence, 24 h, PK04 Diversity Set (AID 1171); settings: higher = more signal, called active from +8 up or from −8 down; also: test concentration not given here
SMILES,z-score [1],composite z-score [2],z-score [3],z-score [4],z-score [5],z-score [6],z-score [7],z-score [8],z-score [9],z-score [10],z-score [11],z-score [12],z-score [13],z-score [14],z-score [15],z-score [16],z-score [17],z-score [18],z-score [19],z-score [20]
C=CCOC(=O)[C@H]1[C@@H]2C(=O)O[C@@H](c3ccccc3)[C@@H](c3ccccc3)N2[C@@H](c2ccc(OCCOC(=O)[C@H]3C[C@H]4C(=O)NCC(=O)N4[C@H]3c3ccc(O)cc3)cc2)[C@]12C(=O)Nc1ccc(I)cc12,0.345 (inactive),0.0359,2.6 (inactive),2.66 (inactive),1.02 (inactive),1.33 (inactive),0.839,1.54 (inactive),1.5 (inactive),1.22,-0.362,0.34,1.78,0.782,0.483,-1.63,0.266 (inactive),-0.398,-1.43,0.144 (inactive)
C=CCC(OC(C)=O)[C@@H]1[C@@H](N(Cc2ccc(-c3ccccc3)cc2)C(=O)c2cccc3ccccc23)c2cc(OCCCO)ccc2N1C(=O)c1ccc2ccccc2c1 (stereo not given in full),-0.887 (inactive),-0.0447,0.441 (inactive),-0.35 (inactive),-0.0836 (inactive),-0.0577 (inactive),-0.146,-0.634 (inactive),-0.572 (inactive),-4.29,0.197,-0.114,0.833,-0.679,-0.202,1.91,-1.3 (inactive),-0.53,0.0357,-0.725 (inactive)
C#CCN=C(N)N,0.0764 (inactive),-0.214,0.269 (inactive),0.347 (inactive),-0.765 (inactive),-0.0065 (inactive),-0.871,0.059 (inactive),0.217 (inactive),-0.0927,-0.268,-0.677,0.527,0.67,0.381,-0.794,0.268 (inactive),-0.574,-0.922,0.0116 (inactive)
COCCOC(=O)N1C(=O)[C@@]2(c3cc(C#CC4(O)CCCCCC4)ccc31)[C@H](C(=O)N1CCc3cc(OC)c(OC)cc3C1)[C@H]1C(=O)O[C@H](c3ccccc3)[C@H](c3ccccc3)N1[C@@H]2c1ccc(O)cc1,1.27 (inactive),0.176,1.31 (inactive),0.735 (inactive),1.89 (inactive),0.712 (inactive),0.278,2.19 (inactive),0.296 (inactive),0.725,-0.635,1.29,0.582,-1.06,-0.964,-0.145,-0.093 (inactive),-1.06,0.318,-0.311 (inactive)
CCCCN1CC=CC23O[C@@H]4C=CCOC(=O)[C@@H]4[C@H]2C(=O)N(CCO)[C@@H]3C1=O (stereo not given in full),-0.492 (inactive),0.175,-0.366 (inactive),0.574 (inactive),0.349 (inactive),0.381 (inactive),-0.415,1.51 (inactive),1.08 (inactive),0.669,0.0738,-0.426,0.442,-1.05,0.342,-0.454,0.302 (inactive),0.837,-0.209,-0.437 (inactive)
CCCCC(=C=CC[C@@H](O)c1ccc(OCCO)cc1)C[C@@H](O)c1ccccn1,0.26 (inactive),0.122,15.7 (active),2.47 (inactive),0.871 (inactive),0.849 (inactive),-0.787,-0.697 (inactive),-0.351 (inactive),-1.77,-0.0074,0.0358,0.333,-2.63,-0.616,-1.05,-1.58 (inactive),-0.674,-0.94,-0.477 (inactive)
Cc1ccccc1C(O)C1C=CC2C(=O)N(c3ccccc3)C(=O)C2N1Nc1ccccc1F (stereo not given),-1.37 (inactive),0.649,10.8 (active),2.28 (inactive),0.39 (inactive),1.1 (inactive),-1.16,-2.02 (inactive),-5.43 (inactive),-3.71,0.569,-0.522,-0.157,-0.584,-0.666,-2.82,-1.49 (inactive),-0.0566,0.368,-0.425 (inactive)
C=C(COC)C(=O)CC[C@@H](OC(=O)c1cccnc1)c1cccc(OCCO)c1,0.857 (inactive),0.571,13.9 (active),1.86 (inactive),1.21 (inactive),0.454 (inactive),0.28,-3.15 (inactive),-0.703 (inactive),-1.33,-0.0547,0.627,-0.714,-3.31,-1.71,0.082,0.195 (inactive),-0.26,-1.78,0.9 (inactive)
CC(C)=CCN(C(=O)C#Cc1ccccc1)[C@H](CO)c1ccccc1,-4.56 (inactive),-0.0876,16.8 (active),3.67 (inactive),-2.25 (inactive),0.402 (inactive),0.21,2.15 (inactive),-1 (inactive),-3.76,-3.88,-0.522,-5.06,-3.2,-4.1,-3.07,0.983 (inactive),-1.24,-2.54,-2.45 (inactive)
